For 47 compounds, activity change (PNC), negative = inhibition results are on record in PubChem BioAssay AID2417 (National Center for Advancing Translational Sciences (NCATS), 2010).

The whole screen tested about 140,000 compounds, of which about 4,300 (3.1%) were called active. Inconclusive results (about 21%) are left out. Shown is part of a subset that was picked to be rich in actives. Unmarked numbers belong to inactive results.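 Rule for the calls: active = readout at or below -70, meaning at least 70% loss of cells showing the perinucleolar compartment, a nuclear body marking cancer cells; inconclusive = readout between -30 and a set limit; inactive = the rest.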

This experiment can be described thus: High Content Assay for Compounds that inhibit the Assembly of the Perinucleolar Compartment.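 Note: plate controls were DMSO wells for no effect and camptothecin positive control wells for full effect.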 The settings on record: PC3M PTB-GFP, PNC prevalence imaging, 16 h; at 10 µM; stronger effect = lower value. The procedure, abridged: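 PC3M cells stably expressing PTB-GFP, 750–1000 cells/well, treated 16 h at 37 °C with compound (23 nl of library stock), in duplicate. After paraformaldehyde fixation and Hoechst stain, imaged at 20x; PNC prevalence scored by image analysis.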
Take `CN(C)/N=C/c1cc(Cl)cc([N+](=O)[O-])c1O`: the activity change (PNC), negative = inhibition is 3.04%.
The figure for `COc1ccc(OC)c(-c2c(=O)n(OCc3ccccc3Br)c3ccccc3[n+]2[O-])c1` is -113% (active); for `O=C(NC1CCC(O)CC1)c1ccc(S(=O)(=O)NCc2ccco2)cc1` (configuration not stated) it is -13.5%.
The figure for `O=C1C2C3C=CC(C4CC34)C2C(=O)N1c1nccs1` (configuration not stated) is 23.7%; for `CCn1c(NC(=O)c2nn(C)cc2Br)nc2ccccc21` it is -114% (active); for `COc1ccc(Nc2ncc(C(=O)N3CCN(c4ccccc4OC)CC3)c3ccccc23)cc1` it is 37.3%.
Then `CCCN=C1NC(=O)C(CC(=O)NCCc2ccc(OC)c(OC)c2)S1` (configuration not stated), with 58.6%; and `Cc1cccc(N2CCN(C(=O)/C=C/c3ccco3)CC2)c1C`, with 16.7%.
Regarding `COc1ccc(/C(N)=N/OC(=O)Oc2ccccc2)cc1`, the activity change (PNC), negative = inhibition is 13.5%.
On to `COc1cccc(NC(=S)NCc2ccco2)c1`, for which the activity change (PNC), negative = inhibition is 14.5%.
Then `CC(C)CNC(=O)COC(=O)/C=C/c1ccco1`, with 0.199%.
Then `COc1cccc(NC(=O)CN2CCN(c3nc(-c4cccc(OC)c4)cs3)CC2)c1`, with 43%; and `Cc1cc(C(C)(C)C)cc(C)c1N`, with 15.5%.
Consider `COc1ccc(CCNC(=O)CCCCn2c(=O)[nH]c3ccccc3c2=O)cc1OC`, for which the activity change (PNC), negative = inhibition is -14.6%.
For the compound `O=C(Oc1cccc(N2C(=O)C3C4c5ccccc5C(c5ccccc54)C3C2=O)c1)c1ccco1` (configuration not stated), the activity change (PNC), negative = inhibition is -97.3% (active).
Then `Cc1cc(O)ccc1NC1=CC(=O)CC(C)(C)C1`, with -15.4%.
On to `O=[N+]([O-])c1ccc(N2CCNCC2)cc1NCc1cccnc1`, for which the activity change (PNC), negative = inhibition is 59.2%.
Take `NS(=O)(=O)c1cc(C(=O)NCCOc2ccccc2)c(Cl)cc1Cl`: the activity change (PNC), negative = inhibition is -9.28%.
The figure for `CC(C)C1C2=C(CC(C)(C)CC2=O)ON1c1ccccc1` (configuration not stated) is -90.5% (active).
As for `Nc1cccc(-c2cc(-c3ccccc3)nc(-c3cccc(N)c3)n2)c1`, the activity change (PNC), negative = inhibition is -112% (active).
As to `O=S(=O)(NCC1CCCO1)c1cnc(Cl)c(Cl)c1` (configuration not stated), the activity change (PNC), negative = inhibition was -19.6%.
For the compound `CCCCC(=O)N/N=C(\C)CC(=O)Nc1cc(Cl)ccc1OC`, the activity change (PNC), negative = inhibition was 41.6%.
Turning to `CC1(C)Cc2cccc(OCC(=O)N3CCN(c4ccc([N+](=O)[O-])cc4)CC3)c2O1`, the activity change (PNC), negative = inhibition was 7.92%.
Then `CC(C)=C(NC(=O)c1ccccc1)C(=O)N/N=C(\C)c1ccccc1O`, with 6.63%.
Then `C=CCNCCCCOc1ccccc1`, with -6.05%; and `COc1ccc2c(c1)C(SCC(=O)NCc1ccccc1)CC(C)(C)O2` (configuration not stated), with 27.2%; and `CC(C)(C)c1cc(CN2CCN(CCC#N)CC2)cc(C(C)(C)C)c1O`, with -122% (active).
The figure for `Cc1ccc(S(=O)(=O)N(C)C)cc1NC(=O)COC(=O)c1c(C)noc1C` is -21.3%; for `N#Cc1c(NC(=O)CCCN2C(=O)c3ccccc3C2=O)oc(-c2ccccc2)c1-c1ccccc1` it is -11.2%; for `COc1cc(NC(=O)N2CCOCC2)cc(OC)c1` it is 29.1%.
Take `CCC(=O)Nc1c(S(=O)(=O)c2ccccc2)c2nc3ccccc3nc2n1Cc1ccccc1`: the activity change (PNC), negative = inhibition was 8.42%.
In the case of `Cc1cc(Cl)c(S(=O)(=O)Nc2ccc3c(c2)OCCO3)cc1OCC(N)=O`, the activity change (PNC), negative = inhibition was -121% (active).
For the compound `CONc1nc2nonc2nc1NOC`, the activity change (PNC), negative = inhibition was 47%.
For `COC(=O)c1c(C)[nH]c(C(=O)/C=C/c2ccc(Cl)cc2)c1C`, the activity change (PNC), negative = inhibition was 0.424%.
Regarding `COc1cc(NC(=O)Nc2ccc(C)cc2)cc([N+](=O)[O-])c1`, the activity change (PNC), negative = inhibition is -87.1% (active).
The figure for `O=C(CNS(=O)(=O)c1ccccc1)NCC(=O)OCc1ccccc1F` is 26%; for `CSc1ccccc1NC(=O)Cc1ccc(Br)cc1` it is 27%; for `O=C(NC(=O)N1CCOCC1)c1ccccc1` it is 6.63%.
Then `O=C(COc1ccccc1)NCc1ccc2c(c1)OCO2`, with 24%.
Then `Cc1cccc(OP(=O)(Nc2c(C)n(C)n(-c3ccccc3)c2=O)Oc2cccc(C)c2)c1`, with -6.43%; and `C=C(C)CNC(=S)/N=c1\scc(C)n1CC`, with -100% (active).
As to `Nc1nc(SCC(=O)NCCN2CCOCC2)nc2sc3c(c12)CCC3`, the activity change (PNC), negative = inhibition is 3.5%.
Then `O=C(Nn1c(-c2ccc(Cl)cc2)nc2ccccc2c1=O)c1cccnc1Cl`, with 8.85%.
`CC(C)(C)c1ccc(/C=C/C(=O)Nc2ncccn2)cc1`: the activity change (PNC), negative = inhibition was 15.2%.
The figure for `Cc1ccc(CNC(=O)COc2ccc3c(c2)CCC3)cc1` is -5.6%.
On to `CCC(C)NC(=O)c1ccc(N2CCC3(CC2)OCCO3)c([N+](=O)[O-])c1` (configuration not stated), for which the activity change (PNC), negative = inhibition is 36.6%.
On to `O=C(CN1CCN(c2ccc(O)cc2)CC1)Nc1cc(S(=O)(=O)N2CCOCC2)ccc1Cl`, for which the activity change (PNC), negative = inhibition was 32%.
